# A selection: hits, their analogues and other compounds. The true share with any hit is near 4%.
# Wnt bcat act – activates Wnt/beta-catenin signaling in a reporter cell assay | activation, % at 9.35 µM | hit rate 1.2% among 300,000 | activator, plate reader; in the data active = activation above about 30%, passing the limit was not always enough; inconclusive = no clear call, values can overlap the other calls;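 also: 0% = neutral control wells and 100% = positive control wells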
# esBAF inh – blocks esBAF chromatin remodeling in mouse ES cells; Bmi1-luciferase knock-in reporter, 24 h; 100% = twice the neutral-well signal; reporter increase, % at 12.5 µM; hit rate 2% among 350,000; AID 602393; in the data active = activation above about 40%; inconclusive = no clear call, values can overlap the other calls;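 also: 0% = median of the plate's neutral control wells and 100% = double that signal; a rise in the Bmi1 reporter signal indicates esBAF inhibition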
# PAX8 inh HTS – inhibitors of PAX8 transcriptional activity in RMG-I cells | hit rate 1.2% among 360,000 | RMG-I TPO-luciferase reporter, SteadyGlo, 24 h | AID 652154 | inhibition, % at 12.6 µM;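 active = mean replicate inhibition at least 60% with every replicate also reaching 60%; inconclusive = only one of the two criteria is met; inactive = mean below 60% and not all replicates reaching 60%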;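 also: luciferase light reporting Pax8 driven TPO promoter activity; plate controls were median of neutral control wells for no effect and mitoxantrone controls for full effect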
# MITF TRPM1 HTS – increases MITF-driven TRPM1 promoter luciferase signal; hit rate 0.75% among 300,000; activation, % at 12.5 µM; AID 588334; SK-MEL-5 TRPM1-promoter luciferase, 24 h; % of positive control, neutral wells = 0;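 active = mean activation of at least 80% with every replicate also reaching 80%; inconclusive = mean reaches 80% but some replicate falls short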;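 also: 0% = neutral control wells and 100% = parthenolide positive control wells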
# EWS-Fli inh – EWS/Fli transcriptional activity inhibition | hit rate 0.67% among 350,000 | AID 651661 | A673 NR0B1-luciferase reporter, viability-normalised | inhibition, % at 12.6 µM;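 active = mean inhibition of at least 50% after viability correction, with every replicate also passing that limit; inconclusive = mean reaches 50% but only one of two replicates passes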;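 also: firefly luciferase signal divided by Alamar Blue viability fluorescence both relative to DMSO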
# MITF TRPM1 inh – reduces MITF-dependent TRPM1 promoter luciferase signal; hit rate 0.83% among 330,000; SK-MEL-5 TRPM1 promoter luciferase, 24 h; AID 488899; inhibition, % at 12.5 µM;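 active = mean inhibition across replicates of 60% or more, whatever share of single replicates reaches that level; inconclusive = some that reach 60%, reason not given; inactive = mean inhibition across replicates below 60%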
# DNA binding – DNA binding small molecules; AC35, µM (titrated, usually from 68 µM), without a hit: at the top dose activity change, negative = DNA binding; hit rate 2% among 640; salmon sperm DNA acridine orange fluorescence polarization; shares compounds with EWS-Fli inh;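 active = fitted curve reaches a 35% signal fall AC35 below twice the sample's top valid tested dose, actives reach about 48 µM in these data; inactive = the rest, including activity in the rising direction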;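 also: lower polarization ratio signals compound binding to DNA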
# * = called active by the depositor; u = inconclusive; x = no result shown.
SMILES,Wnt bcat act,esBAF inh,PAX8 inh HTS,MITF TRPM1 HTS,EWS-Fli inh,MITF TRPM1 inh,DNA binding
CC1=NN(c2cccc(C(=O)O)c2)C(=O)/C1=C\C=C/c1ccccc1,22,x,2,x,46,x,x
COc1cc(-c2cc3nc(NCc4ccco4)ccn3n2)cc(OC)c1OC,4,1,-3,x,4,x,x
C/C(=N\OCc1cccc(C(=O)O)c1)c1ccc(Cl)cc1,5,x,81*,x,84*,x,-14%
C[C@@H]1CN([C@H](C)CO)C(=O)Cc2cc(NC(=O)Nc3ccccc3)ccc2O[C@@H]1CN(C)Cc1ccc(Oc2ccccc2)cc1,x,-1,9,x,19,x,x
CC(C)CC(NC(=O)c1cccs1)c1nnc(SCc2ccc(Cl)c(Cl)c2)n1C (stereo not drawn),0,x,14,4,76*,0,-21%
C[C@@H]1CCCCO[C@H](CN(C)Cc2ccc(C(F)(F)F)cc2)[C@H](C)CN([C@H](C)CO)C(=O)c2cc(NC(=O)CCCN(C)C)ccc2O1,x,2,x,x,67*,x,0%
O=C1C(=O)N(CCS(=O)(=O)c2ccccc2)c2ccccc21,1,-4,-10,-7,61*,7,-10%
O=C(CSc1nc2[nH]c(=O)cc(O)c2s1)Nc1nncs1,3,-2,1,10,-6,-9,x
CC(C)c1ccccc1NC(=O)COC(=O)CCN1C(=O)/C(=C\C=C\c2ccccc2)SC1=S,-2,x,26,-60,62*,63*,-10%
O=C(Nc1ccon1)c1ccc(Br)s1,8,11,-146,3,-6,-1,x
Cc1ccc(C(CC(=O)O)Nc2nc(N3CCOCC3)nc(N3CCOCC3)n2)cc1 (stereo not drawn),x,x,-8,-3,65*,4,-4%
Nc1ccc(-c2cc3ccccc3c(=O)o2)cc1,0,-49,-14,-72,64*,74*,-24%
C[C@@H]1CN([C@@H](C)CO)C(=O)c2cccc(NS(=O)(=O)c3ccccc3)c2O[C@@H]1CN(C)Cc1ccc(C(=O)Nc2ccccc2N)cc1,x,-22,37,x,52*,x,0%
COc1ccc(NC(=O)N[C@@H]2CC[C@H](CCNC(=O)Nc3cc(F)ccc3F)O[C@@H]2CO)cc1,x,4,x,x,x,x,x
CC(NC(=O)c1ccco1)c1nc(-c2ccc(C(C)(C)C)cc2)no1 (stereo not drawn),1,-7,-38,41,78*,-39,-22%
COCC(=O)Nc1ccc2c(c1)C(=O)N(C)[C@H]1CC[C@H](CC(=O)NCc3ccccc3)O[C@H]1CO2,x,5,-1,x,-15,x,x
CCCN(C)C[C@@H]1Oc2ncc(-c3ccccc3OC)cc2C(=O)N([C@H](C)CO)C[C@H]1C,x,-4,x,x,0,x,x
CCOC(=O)c1sc(=NC(=O)c2ccc(OC)c(OC)c2)n(C)c1C,12,38,x,68,-71,-65,x
C[C@@H]1CCCCO[C@H](CN(C)Cc2ccc(C(F)(F)F)cc2)[C@@H](C)CN([C@H](C)CO)C(=O)c2cc(NS(=O)(=O)c3ccccc3)ccc2O1,x,-1,13,x,5,x,x
O=C1/C(=C\c2ccc(Cl)cc2)CCC1CNc1ccc(Cl)cc1 (stereo not drawn),8,x,7,-17,13,22,x
c1cncc(-c2ccc([C@@H]3[C@H]4CNC[C@@H]3N4CC3CCOCC3)cc2)c1,x,x,-9,x,51*,x,3%
C[C@@H]1CCCCO[C@H](CN(C)Cc2ccc(C(=O)Nc3ccccc3N)cc2)[C@@H](C)CN([C@@H](C)CO)C(=O)c2cc(NS(=O)(=O)c3ccc(Cl)cc3)ccc2O1,x,-14,89*,x,59*,x,-8%
CCCNC(=O)Nc1ccc2c(c1)C(=O)N(C)[C@@H]1CC[C@H](CC(=O)NCCCN(C)C)O[C@H]1CO2,x,11,-15,x,-8,x,x
COc1ccc(CN(C)c2ncnc3sccc23)c(OC)c1OC,-2,-12,23,-26,63*,25,-7%
CC(C)N1C/C(=C/c2ccsc2)C(=O)/C(=C/c2ccsc2)C1,x,-1,41,-100,72*,101*,-27%
SMILES,Wnt bcat act,esBAF inh,PAX8 inh HTS,MITF TRPM1 HTS,EWS-Fli inh,MITF TRPM1 inh,DNA binding
CCc1c(C(=O)NN2C(=O)C3CCCCC3C2=O)csc1C (stereo not drawn),-11,x,2,18,65*,-20,-2%
O=C(Nc1ccc2c(c1)OCCO2)c1ccc(Br)s1,-4,x,41,16,-15,-18,x
COc1ccc(Cn2cc3c(-c4ccc(F)cc4)nnc-3c3cc(OC)c(OC)cc32)cc1,-10,2,92*,-82,66*,83*,-25%
COc1ccc(OC)c(/C=C/C(=O)Nc2ccc3c(c2)CCC3)c1,-1,x,51,-1,-41,-3,x
CO[C@H]1CN(C)C(=O)c2ccc(NC(=O)C3CC3)cc2OC[C@H](C)N(C(=O)NC(C)C)C[C@@H]1C,x,-1,8,x,5,x,x
CCCNC(=O)N1[C@H](C#N)[C@H](c2ccc(C#Cc3cccc(F)c3)cc2)[C@H]1CO,x,-65,20,x,61*,x,-1%
CC1(C(=O)NCc2ccco2)Cc2c(-c3cccc(C(N)=O)c3)ccnc2O1 (stereo not drawn),-6,-4,x,x,53*,x,-11%
COc1cc(C2SCCS2)cc(Br)c1Oc1ncccc1[N+](=O)[O-],2,x,38,x,-11,1,x
O=C(Nc1cccc(S(=O)(=O)N2CCCC2)c1)c1ccc(Cl)nc1,-3,5,x,-33,51*,32,-11%
CCC(=O)NC(c1cccc([N+](=O)[O-])c1)c1c(OC(C)=O)ccc2ccccc12 (stereo not drawn),x,1,x,-6,x,7,x
COC(=O)C[C@H]1C=C[C@@H](NC(=O)Nc2ccc(C(F)(F)F)cc2)[C@H](CO)O1,x,-2,-13,x,67*,x,-3%
CC(=O)Nc1ccc(OCC(=O)N(CC(C)C)C2CCS(=O)(=O)C2)cc1 (stereo not drawn),-2,x,28,6,68*,-2,0%
O=C(c1nnsc1S(=O)c1ccc(Cl)cc1)N1CCOCC1 (stereo not drawn),-7,-87,112*,-88,78*,88*,-10%
CC1(C(=O)NCc2ccco2)Cc2c(-c3cccc(C(F)(F)F)c3)ccnc2O1 (stereo not drawn),-3,-6,10,x,39,x,x
CCOc1cc2[nH]c(=S)n(Cc3ccc(C(=O)NCCN(CC)CC)cc3)c(=O)c2cc1OCC,-12,6,-33,-5,58*,3,3%
O=C(NC[C@@H]1N[C@@H](CO)[C@H]1c1ccc(C2=CCCCC2)cc1)c1cccc(F)c1,x,-7,5,x,59*,x,0%
C[C@@H]1CN([C@@H](C)CO)C(=O)c2cccc(NC(=O)C3CCOCC3)c2O[C@H]1CN(C)C(=O)Nc1ccc(C(F)(F)F)cc1,x,3,-7,x,-5,x,x
N#C[C@H]1N[C@H](CO)[C@H]1c1ccc(C#Cc2ccc(F)cc2)cc1,x,-55,-27,x,53*,x,6%
O=C(C[C@@H]1CC[C@H](NC(=O)Nc2ccc(C(F)(F)F)cc2)[C@H](CO)O1)NCc1cc(F)cc(F)c1,x,10,30,x,6,x,x
C[C@@H]1CN([C@@H](C)CO)C(=O)c2cc(NS(=O)(=O)c3ccc(F)cc3)ccc2O[C@@H]1CN(C)Cc1ccc(C(=O)Nc2ccccc2N)cc1,x,-27,10,x,54*,x,-7%
CCNC(=O)C[C@H]1CC[C@@H]2[C@H](COC[C@@H](O)CN2C(=O)CC)O1,x,3,1,x,6,x,x

# Source: PubChem BioAssay
